Shown are actives, neighbours in structure and some others; about 2.2% of the full set was active somewhere.
EWS-Fli block – EWS/Fli transcriptional activity inhibition | inhibition, % at 12.6 µM | A673 NR0B1-luciferase reporter, viability-normalised | hit rate 0.67% among 350,000 | AID 651661;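 active = mean inhibition of at least 50% after viability correction, with every replicate also passing that limit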;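 also: firefly luciferase signal divided by Alamar Blue viability fluorescence both relative to DMSO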
PGC1a acetyl inh – lowers PGC1a acetylation signal in U2OS cells; AlphaScreen anti-acetyl-lysine; with virally co-expressed GCN5 acetyltransferase; inhibition, % at 15.6 µM; hit rate 0.17% among 350,000;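 active = every replicate shows inhibition of at least 40%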;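 also: 0% = neutral control wells and 100% = positive control wells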
PAX8 inh HTS – PAX8 transcriptional activity inhibition; RMG-I TPO-luciferase reporter, SteadyGlo, 24 h; inhibition, % at 12.6 µM; hit rate 1.2% among 360,000;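 active = mean replicate inhibition at least 60% with every replicate also reaching 60%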;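 also: luciferase light reporting Pax8 driven TPO promoter activity; plate controls were median of neutral control wells for no effect and mitoxantrone controls for full effect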
MITF TRPM1 inh – MITF TRPM1 promoter inhibition in SK-MEL-5 cells; SK-MEL-5 TRPM1 promoter luciferase, 24 h; inhibition, % at 12.5 µM; hit rate 0.83% among 330,000;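 active = mean inhibition across replicates of 60% or more, whatever share of single replicates reaches that level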
LGR2 antag – inhibitors of bursicon-induced Drosophila LGR2 receptor cAMP signaling. HEK293 LGR2, CRE-luciferase, bursicon-stimulated, 4 h. inhibition, % at 9.99 µM. hit rate 0.35% among 380,000. AID 720647;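 active = drop in luminescence signal, shown as inhibition above about 50% in the replicate tests, limit read from the data, passing the limit was not always enough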;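 also: agonist challenge used bursicon conditioned medium at about half maximal strength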
LMP1 NFkB inh – Epstein-Barr LMP1 NF-kappaB reporter inhibition. LMP1-induced NF-kappaB luciferase reporter cells, luminescence. inhibition, % at 12.5 µM. hit rate 0.69% among 350,000. AID 504558; in the data active = inhibition above about 41%;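 also: 0% = neutral control wells and 100% = reference inhibitor control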
Numbers without * were called inactive; . = no result given; ! = repeats disagree.

SMILES | EWS-Fli block | PGC1a acetyl inh | PAX8 inh HTS | MITF TRPM1 inh | LGR2 antag | LMP1 NFkB inh
COc1ccc([C@H]2CC(=O)C=C(c3c(OC)cccc3OC)C2)cc1 | 63* | . | 11 | 22 | -7 | -6
c1ccc(CCCNCCCn2cnc3c(OCc4ccccc4)ncnc32)cc1 | 16 | -5 | -4 | 78* | 7 | -3
COC(=O)C1=CO[C@@H](C)[C@H]2CN3CCc4c([nH]c5ccccc45)[C@@H]3C[C@H]12 | -10 | 11 | 9 | 2 | . | 78*
COCCn1c(C)cc(C(=O)CSc2nnc3ccccn23)c1C | 63* | 3 | 32 | 59 | 62* | 50*
Cc1ccc2nsnc2c1NC(=O)Cc1ccc(Cl)cc1 | -16 | -6 | 7 | -5 | -33 | 5
Cc1ccccc1Nc1nc(N)nc(CN(C)c2ccccc2)n1 | . | -13 | . | -23 | . | -5
Cc1noc(C)c1NC(=O)N(C)C[C@@H]1Oc2ccc(NC(=O)CCCCCC(=O)Nc3ccccc3N)cc2CC(=O)N([C@H](C)CO)C[C@H]1C | -14 | 3 | 2 | . | 19 | .
C[C@@H]1CCCCCCCCC(=O)OCCN[C@H](C)CCCCCCCCC(=O)OCCN[C@H](C)CCCCCCCCC(=O)OCCN1 | . | . | . | 64* | . | -4
C[C@@H]1CCCCO[C@@H](CN(C)C)[C@H](C)CN([C@H](C)CO)C(=O)c2cc(NC(=O)Nc3ccc(C(F)(F)F)cc3)ccc2O1 | 6 | -3 | 63* | . | . | .
Cc1c(P(=S)(c2ccccc2)c2ccccc2)[n+]2ccccc2n1C/C=C/c1ccccc1 | 21 | . | 101* | . | 32 | .
CN(C)C(=O)c1ccc(-c2ccc(C3[C@H]4CNC[C@@H]3N4C(=O)NC3CCCCC3)cc2)cc1 (some centres undefined) | . | . | . | . | 7 | .
CC(=O)Nc1cccc(-c2cc(NC=O)c3ncc(-c4ccc(C(C)=O)cc4)n3c2)c1 | 7 | . | 71* | . | 0 | .
O=S(=O)(N[C@H]1CC[C@@H](CCn2cc(-c3ccccn3)nn2)O[C@H]1CO)c1cccc(F)c1 | -2 | 2 | 2 | . | -11 | .
Cc1nnc(NC(=O)CSc2nnc(Cc3cccn3C)n2CCc2ccccc2)s1 | -3 | 39 | . | -13 | 1 | 66*
CCCCn1c(N)c(N(CCC(C)C)C(=O)COC(=O)c2sccc2C)c(=O)[nH]c1=O | 3 | . | 6 | 12 | -5 | 4
CC(=O)N1CCc2cc(S(=O)(=O)C(C)CC(=O)NCc3ccc(C)o3)ccc21 (centres undefined) | -9 | 3 | 4 | 2 | 19 | 6
Cc1cc(/C=N/n2cnnc2)c(C)n1-c1ccc(Cl)cc1 | . | . | 20 | 9 | -7 | 3
COc1ccccc1NC(=O)N[C@@H]1C=C[C@@H](CC(=O)N2CCC(Cc3ccccc3)CC2)O[C@@H]1CO | . | 6 | 4 | . | 5 | .
Cc1ccc([N+](=O)[O-])cc1N=Nc1c(-c2ccc([N+](=O)[O-])cc2)[nH]n(C(N)=S)c1=O | . | 10 | . | 64* | . | 26
CCCc1cn(CC[C@H]2CC[C@H](NC(=O)C3CCCCC3)[C@H](CO)O2)nn1 | 1 | 4 | -9 | . | -19 | .
COc1ccc(CCC(=O)Nc2ccc(C)c([N+](=O)[O-])c2)cc1 | 3 | . | 2 | -9 | . | 62*
C[C@H]1CN([C@@H](C)CO)C(=O)c2cc(Br)cnc2O[C@@H]1CN(C)C(=O)c1ccc(F)cc1 | -15 | 3 | 0 | . | 1 | .
Oc1cc(NCc2ccc(F)cc2)cc2cccnc12 | -5 | 14 | 73* | 56 | -4 | 12
COc1ccc(-c2cc3ccc(F)cc3cn2)cc1 | 2 | 7 | -123 | -52 | 63* | -36
C=COC(=O)NC1CCc2cc(OC)c(OC)c(OC)c2-c2ccc(SC)c(=O)cc21 (centres undefined) | 29 | -12 | 65* | 51 | -4 | -4
SMILES | EWS-Fli block | PGC1a acetyl inh | PAX8 inh HTS | MITF TRPM1 inh | LGR2 antag | LMP1 NFkB inh
O=C(O)c1ccc(C(=O)Nc2ccc(F)cc2)cc1 | -2 | . | -30 | 106* | -20 | -4
CC(C)(C)C(=O)Cn1ncc(N2CCOCC2)c(Cl)c1=O | 8 | . | -1 | . | -32 | 11
Cc1ccc(S(=O)(=O)Nc2ccc3c(c2)C(=O)N([C@@H](C)CO)C[C@@H](C)[C@@H](CN(C)S(=O)(=O)c2ccc(Cl)cc2)OCCCC[C@@H](C)O3)cc1 | 10 | -10 | 83* | . | 28 | .
Cc1ccc2nc(C)cc(Nc3ccc4c(c3)OCCO4)c2c1 | . | -39 | -34 | -5 | . | 11
C[C@@H]1CCCCO[C@@H](CN(C)C(=O)Nc2cccc3ccccc23)[C@@H](C)CN([C@H](C)CO)C(=O)c2cc(NS(=O)(=O)c3cccs3)ccc2O1 | 1 | . | 7 | . | -4 | .
O=C(Nc1ccc(F)cc1)N1CCCCN2[C@H](CO)[C@H](c3ccc(-c4ccccc4F)cc3)[C@H]2C1 | 3 | -41 | 64* | . | . | .
COc1cc(C2NC(=O)NC(C)=C2C(=O)OC2CCCC(C)C2)cc(Br)c1O (centres undefined) | 18 | 5 | 37 | -12 | . | 49*
CC(=O)N(C)C[C@H]1Oc2cc(C#Cc3ccccc3F)ccc2S(=O)(=O)N([C@H](C)CO)C[C@H]1C | 8 | 2 | . | . | -10 | .
Cc1ccc(S(=O)(=O)N(C)C[C@@H]2OCCCC[C@@H](C)Oc3ccc(NS(=O)(=O)c4ccc(Cl)cc4)cc3C(=O)N([C@H](C)CO)C[C@@H]2C)cc1 | 4 | 11 | 6 | . | 0 | .
CN1CCN(C(=O)C2=C[C@H](c3ccccc3)C[C@H](OCCCCO)O2)CC1 | -10 | . | -6 | . | . | .
CC(C)(C)c1ccc(C(=O)N2CCC(=O)N(C(CO)Cc3ccccc3)CC2)cc1 (centres undefined) | 3 | -2 | -6 | -2 | -4 | 78*
CC(=NNC(=S)N1CC2CCC(CC2)C1)c1cnccn1 | 3 | . | 16 | 65* | -1 | 66*
COCC(=O)Nc1ccc2c(c1)C(=O)N(C)[C@H]1CC[C@H](CC(=O)O)O[C@@H]1CO2 | 2 | -7 | -6 | . | -3 | .
C[C@@H]1CN([C@@H](C)CO)C(=O)c2cc(NC(=O)Nc3ccc(F)cc3)ccc2O[C@H]1CN(C)Cc1ccc(-c2ccccc2)cc1 | 5 | -22 | . | . | -12 | .

Screening results from PubChem.
